Out of some 410,000 compounds screened, about 18,000 (4.4%) were called active. Not shown: some 7% with an inconclusive outcome. The sample holds actives, similar compounds and a random draw of the others, so the mix is not that of the screen. A number with no mark means an inactive call. No stated cut-off is given here; in the data, active means activity change below about -60%; inconclusive means no clear call, values can overlap the other calls; inactive means above about -39%.
Test: qHTS Assay for inhibitors of the human cytomegalovirus (HCMV)
Details: HFF cells, HCMV-luciferase reporter, 72 h; at 57.5 µM; stronger effect = lower value
Outline: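 Steps: HFFs plated, 16 h 37C; compounds added; HCMV-luciferase added to MOI 1 PFU/cell; 72 h 37C; OneGlo reagent, 5 min room temperature; luminescence read, normalized to controls.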
On the % scale 0 is the no-effect control and ±100 the full control effect.

| SMILES | activity change, negative = inhibition |
| --- | --- |
| Cc1cc(C)c(C(=O)CSc2nc(C)cc(=O)[nH]2)c(C)c1 | 19% |
| Cc1cc(NC(=O)CS(=O)(=O)c2cn(C)c3ccccc23)no1 | -74.2% (active) |
| Cc1ccn(CC(=O)NC2CCCN(Cc3ccccc3F)C2)n1 (stereo not given) | -8.34% |
| NC1=NC(c2cc(F)cc(F)c2)n2c(nc3ccccc32)N1 (stereo not given) | -1.84% |
| Fc1ccc(-c2nn(-c3ccccc3Cl)c3c2cnc2ccccc23)cc1 | -6.36% |
| CC(C)CCN1CCN=C1N(C)C | 3.25% |
| CCN1CCN(c2ncnc3c2cnn3-c2ccc(C)c(C)c2)CC1 | -1.25% |
| COC(=O)[C@@]1(C#N)CC(=O)N([C@@H](C)c2ccccc2)[C@H]1c1ccccc1 | -35.4% |
| COc1cc(Cn2c3ccc(NC(=O)CC(C)c4ccccc4)cc3c(=O)n2C)ccc1F (stereo not given) | -10.4% |
| Cc1csc2nc(COc3ccc(NC(=O)COc4ccccc4)cc3)cc(=O)n12 | -18.6% |
| CCOC(=O)c1cc2c(=O)n3ccccc3nc2n(CC2CCCO2)c1=NC(=O)c1ccccc1Br (stereo not given) | 24.4% |
| Cc1cc(NC(=O)c2cc(-c3cccs3)on2)nn1Cc1ccc(Cl)cc1 | -28.3% |
| Cc1ccc(S(=O)(=O)N2CCN(c3ncnc4ccccc34)CC2)cc1 | -87.3% (active) |
| COc1ccc(-c2nn3c(=O)cc(CN4CCN(C(=O)c5ccc(OC)c(OC)c5)CC4)nc3s2)cc1 | -5.09% |
| COc1ccc(C2CC(=O)Nc3c2c(=O)nc2c(C)cccn32)cc1OC (stereo not given) | 3.37% |
| COc1cc(OC)cc(-c2c(C#Cc3ccsc3)c3cc(-c4ccc(SC)cc4)ccc3n2C)c1 | -6.32% |
| O=C(Nc1ccc(OC(F)(F)F)cc1)C1CCCN(S(=O)(=O)c2ccc(Br)s2)C1 (stereo not given) | 6.14% |
| Cc1cc(C)n2nc(CNS(=O)(=O)c3c(F)c(F)c(F)c(F)c3F)nc2n1 | 0% |
| O[C@H]1C[C@H](c2ccc(Cl)cc2)N(Cc2cccs2)C[C@@H]1n1cc(C2CC2)nn1 | 15% |
| O=C(CC1C(=O)NCCN1CC(c1ccccc1)c1ccccc1)NCCc1cn[nH]c1 (stereo not given) | -37.4% |
| Nc1nnc2c(C(F)(F)F)nc3ccccc3n12 | 1.13% |
| CCOC(=O)N1CCC(NC(=O)C(NS(=O)(=O)c2ccc3c(c2)CCN3C(=O)CC)C(C)C)CC1 (stereo not given) | 1.92% |
| Cc1ccc(C(=O)NC23CC4CC(CC(C4)C2)C3)c(Cl)c1 | 20.9% |
| COc1ccccc1/C=C/c1nc(C#N)c(NC(C)c2ccccc2)o1 (stereo not given) | 81.4% |
| Cc1ccc(C(=O)CSc2nc(-c3ccccc3)nc3c2CCCC3)c(C)c1 | 2.92% |

| SMILES | activity change, negative = inhibition |
| --- | --- |
| Cc1cc(C)c(NC(=O)CN2C(=O)c3cccnc3Oc3ccc(Cl)cc32)c(C)c1 | 0% |
| Cc1noc(/C=C/N(C)C)c1S(=O)(=O)N1CCCC(C(=O)Nc2cccc(F)c2)C1 (stereo not given) | 4.81% |
| COc1ccc(N(Cc2ccc(N(C)C)cc2)C(=O)c2ccc(S(C)(=O)=O)cc2)cc1 | 6.32% |
| N#CC(C#N)=CN=c1ccn(Cc2ccc(Cl)cc2Cl)cc1 | -94.3% (active) |
| O=C(COC(=O)c1ccccc1F)Nc1cc(S(=O)(=O)N2CCOCC2)ccc1N1CCCC1 | -28.5% |
| CCCC(=O)Nc1cc(C(=O)NCc2ccc(OC)cc2)ccc1S(=O)(=O)c1ccc(Cl)cc1 | 12.9% |
| COc1ccc(N2CCN(S(=O)(=O)CCNC(=O)C(c3ccccc3)c3ccccc3)CC2)cc1 | 1.25% |
| Cc1oc2ccc(O)c(CN3CCOCC3)c2c1C(=O)Nc1cccc(Cl)c1C | 0.476% |
| O=C(Nc1cccc(-c2nc3ccccc3o2)c1)c1cccc(Br)c1 | -11.9% |
| O=C(CCNS(=O)(=O)c1ccccc1C(F)(F)F)Nc1ccncc1 | 6.98% |
| CCn1c(Cc2cccs2)nnc1SCC(=O)c1ccc(C)cc1 | 47.4% |
| Cc1ccccc1Nc1c([N+](=O)[O-])ccc2nonc12 | -2.44% |
| Cc1cccc(NC(=O)Cn2c(C(F)(F)F)nc3ccccc32)c1C | -9.72% |
| CCCCCNC(=O)c1cccnc1SCC(=O)Nc1ccccc1OC | -9.93% |
| Nc1nc(Nc2ccccc2F)nc(NC2CCCCC2)c1[N+](=O)[O-] | -66% (active) |
| O=C(CSc1nc2ccccc2nc1Cc1ccccc1)N1CCCCC1 | -18.6% |
| CC(CCCc1ccccc1)NC(=O)c1nn(-c2ccc(Cl)cc2)nc1CO (stereo not given) | -5.56% |
| Cc1cc(C)c2nc3nc(C)cc(C)c3c(N)c2c1 | -100% (active) |
| COc1cc2c(C(=O)N(C)c3cc(Cl)ccc3OC)cn(C)c(=O)c2cc1OC | -37.5% |
| Cn1c(=O)c(=O)n(C)c2cc(NC(=O)c3ccccc3Br)ccc21 | -5.7% |
| Cc1cc(C)cc(NC(=O)CCS(=O)(=O)c2cc3c4c(c2)CCN4C(=O)CC3)c1 | -0.0143% |
| O=C(CN1C(=O)CCn2nc(-c3ccccc3)cc21)NCc1ccccc1 | 6.04% |
| CCCc1ccc(OCc2ccc(C(=O)N/N=C/c3cccc([N+](=O)[O-])c3)o2)c(OC)c1 | -67.9% (active) |
| Cc1ccc(F)cc1NC(=O)CCSc1nc(-c2ccco2)cc(C(F)(F)F)n1 | -17% |
| Cn1c(N)c(C(=O)COC(=O)c2cnc(Cl)c(Cl)c2)c(=O)n(C)c1=O | -99.9% (active) |

| SMILES | activity change, negative = inhibition |
| --- | --- |
| COc1cc(OC)c(NC(=O)c2nc(-c3ccncc3)no2)cc1Cl | -9.36% |
| O=C(CCc1nc(CN2CCN(S(=O)(=O)c3ccc(Br)cc3)CC2)no1)N1CCCCC1 | 20.2% |
| Cc1ccc(Cl)cc1-n1ncc2c(N3CCC(C(N)=O)CC3)ncnc21 | -7.89% |
| COCC(C)NS(=O)(=O)c1ccc(N2CCCCS2(=O)=O)cc1 (stereo not given) | -11.3% |
| Cc1ccc(Nc2c(-c3ccc(Cl)cc3)nc3sccn23)c(C)c1 | -23.6% |
| O=C(NCCCCc1ccccc1)C1CC(c2ccc([N+](=O)[O-])cc2)=NO1 (stereo not given) | 1.01% |
| COc1ccc2c(c1)c(=Cc1ccc(N(C)C)cc1)c1cc(-c3ccccc3)[n+](C)n12 | -99.1% (active) |
| COc1ccc(-c2cc(C(F)(F)F)nc(S(C)(=O)=O)n2)cc1OC | -98.2% (active) |
| COc1ccc(C(=O)NCC(=O)N/N=C/c2ccc([N+](=O)[O-])s2)cc1OC | -92.4% (active) |
| COc1ccccc1N(CC(=O)N/N=C(\C)c1ccccc1O)S(=O)(=O)c1ccc(C)cc1 | -68.7% (active) |
| CC(=O)c1cccc(OCC(=O)OCC(=O)Nc2cc(S(=O)(=O)N3CCCCC3)ccc2C)c1 | 9.96% |
| COc1ccccc1OCC(O)CN1CCOCC1 (stereo not given) | -100% (active) |
| COc1ccc2ncc3c(-c4ccc(C)c(C)c4)nn(CC(=O)NC4CCCC4)c3c2c1 | 14.2% |
| O=c1c2ccccc2nc2n1C(CSc1ccc(Cl)cc1)CN2 (stereo not given) | 59.6% |
| O=C(CSc1n[nH]c(-c2ccccc2)n1)N1CCCCC1 | 61.5% |
| O=C(NCC(c1cccnc1)N1CCc2ccccc21)c1cccc(C(F)(F)F)c1 (stereo not given) | -36.7% |
| C=CCn1c(C)cc(C2=NNC(=NCC)SC2)c1C | -99.5% (active) |
| O=C(Nc1cccc([N+](=O)[O-])c1)N1CCc2ccccc2C1 | -65.7% (active) |
| Cc1ccccc1NC(=O)c1ccc(COc2ccc3c(C)cc(=O)oc3c2)cc1 | 10.2% |
| COc1ccc(CNC(=O)CS(=O)Cc2nc(-c3cccc(C)c3)oc2C)cc1 (stereo not given) | -7.8% |
| Cc1c(Cl)c([N+](=O)[O-])nn1Cc1ccc(C(=O)N/N=C\c2cc(Cl)ccc2O)o1 | -93.7% (active) |
| Cc1c(C(=O)NCc2ccccc2Br)oc2ccc3c(c12)C(=O)CC(C)(C)O3 | -2.86% |
| CCC(Cc1ccccc1)NS(=O)(=O)c1ccc2c(c1)NC(=O)CS2 (stereo not given) | -70.6% (active) |
| CC(C)CC(=O)NCC(c1ccc2c(c1)OCO2)N1CCN(c2ccc(F)cc2)CC1 (stereo not given) | 1.29% |
| CC(Sc1oc(-c2ccco2)nc1S(=O)(=O)c1ccc(Br)cc1)c1ccccc1 (stereo not given) | 0.136% |

| SMILES | activity change, negative = inhibition |
| --- | --- |
| CCC(CC)c1nnc(NC(=O)C2=COCCO2)s1 | -1.99% |
| COc1ccccc1/C=C/C(=O)OCC(=O)NC1CCCCCC1 | -34.6% |
| C=CCNC(=S)N/N=C/c1ccc(C)s1 | 0% (active) |
| Cc1cc(Cl)ccc1NC(=O)Cc1ccc(NC(=O)N2CCCCc3ccccc32)cc1 | 25.1% |
| Cc1ccc(-n2c(=O)c3cccnc3n2CC(=O)Nc2ccccc2C(F)(F)F)cc1C | -5.4% |
| CC(=NNC(=O)c1ccncc1)c1ccc(Cl)c(Cl)c1 | -31% |
| O=C(CCN1CCc2ccccc2C(O)(c2ccccc2)C1)c1ccc2c(c1)OCCO2 (stereo not given) | 25.7% |
| Cc1cc(S(=O)(=O)N2CCOCC2)ccc1OCC(=O)N1CCOCC1 | -17.6% |
| COc1ccccc1N1CCC(N2CCN(CC(C)(C)C)C(CCO)C2)CC1 (stereo not given) | 33.4% |
| Cc1cccc(NC(=S)N2CCC(O)CC2)c1C | -32.2% |
| COc1ccc(N2C(=O)CS(=O)(=O)C23C(=O)N(Cc2ccc(C)cc2)c2ccccc23)cc1Cl (stereo not given) | -12.4% |
| Cc1c(CC(=O)NCC(=O)NCC(=O)O)c(=O)oc2cc3oc4c(c3cc12)CCCC4 | -60.9% (active) |
| COc1c(Cl)cc(Cl)cc1C(=O)Nc1cccc2cccnc12 | 33.4% |
| CC12CCC(=O)N1C(C(=O)NCCN1C(=O)S/C(=C\c3ccccc3F)C1=O)CS2 (stereo not given) | -21.8% |
| CCCN(CCC)CCNC(=O)Cn1cnc2sc(C)c(S(=O)(=O)N3CCC(C)CC3)c2c1=O | 3.59% |
| CSc1ccc(NC(=O)Cn2nnnc2-c2ccccc2F)cc1 | 13% |
| CCOC(=O)C1CCCN(C(=O)c2ccc(-n3ccc4ccccc43)s2)C1 (stereo not given) | 7.94% |
| Cn1nnnc1SCC(=O)Nc1sccc1C(N)=O | 3.24% |
| COCC(C)n1c(C)cc(C(=O)CSc2cc(C)c3ccccc3n2)c1C (stereo not given) | -3.64% |
| COc1ccc(NC(=O)C2Cc3c(-c4cccc(NC(C)=O)c4)ccnc3O2)cc1OC (stereo not given) | -67.8% (active) |
| CCOc1ccc(NC(=O)c2cc(C)nc3ccccc23)cc1 | -60.4% (active) |
| COC(=O)C1C(=O)NCC1c1ccc(OC)cc1 (stereo not given) | 19.2% |
| Nc1[nH]c(C(=O)c2ccccc2)c(-c2ccncc2)c1C(=O)NCc1cccc2ccccc12 | -19.1% |
| COc1ccc(Nc2ncnc3ccc(Br)cc23)c(OC)c1 | -98.7% (active) |
| Cc1ccc(NC(=O)N2c3ccccc3SC2c2ccco2)c(C)c1 (stereo not given) | -32.4% |
